This is a sample that favours compounds with a hit; in the whole collection about 2.8% have one here.
HEK293 viab: reduces viability of HEK-293 SNCA reporter cells; HEK-293-SNCA-luc viability, GF-AFC fluorescence, 24 h; Potency, µM (highest dose often 57.1 µM), usual class: cytotoxic; 150,000 compounds, 0.12% hits; also: nearly all actives have a fitted effect of over 30% in size
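Cytotoxicity counterscreen: after 24 h compound treatment of genome-edited SNCA-luciferase HEK-293 cells, live-cell protease substrate GF-AFC read by fluorescence after 30 min; activity scaled between DMSO (0%) and medium-only (-100%), curves Hill-fitted.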
KDM5B inh: KDM5B demethylase inhibition | KDM5B demethylase, FDH-coupled NADH fluorescence (FDH is formaldehyde dehydrogenase) | Potency, µM (series often up to 57.7 µM), actives largely listed as inhibitors | 220,000 compounds, 2.6% hits | AID 1347165; also: nearly all actives have a fitted effect of over 70% in size
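Measured: NADH fluorescence change, 30 min, RT. System: KDM5BΔAP 200 nM final, H3K4me3 peptide, α-KG, Fe(II), ascorbate, NAD⁺ plus FDH, pH 7.5 HEPES. Compounds: titrated, 10 min pre-incubation with enzyme.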
IP6K1 inh: IP6K1 kinase inhibition; Q92551; IP6K1 kinase, ADP-Glo luminescence, 2 h; stronger effect = lower value; activity change, % (series mostly up to about 58 µM); 140,000 compounds, 0.81% hits; AID 1645851; in the data active = activity change below about -25%
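ADP-Glo luminescence measures ADP made by human IP6K1 during a 2 h RT reaction with ATP/IP6 (mix at 1.3 mM/130 uM); top library doses 57.5 and 19.1 uM final.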
SNCA expr inh: reduces expression of the alpha-synuclein gene | HEK-293 SNCA-luciferase knock-in, luminescence, 24 h | Potency, µM (series often up to 57.2 µM), usual class: inhibitors | 140,000 compounds, 0.17% hits | AID 1671194; also: nearly all actives have a fitted effect of over 45% in size
Each line names hits and unclear results; the compound was inactive in the other large screens; ! = a repeat was not active. Unless noted, calls follow the shape of the dose curve; as a rule, active = well fitted curve in the direction sought with a large enough effect; inconclusive = small, poorly fitted or top-dose-only effect, or another doubt; inactive = no such curve, though single readings can be large; an effect the other way counts as inactive or inconclusive.

c1ccc(CCN2CCNc3cc(NCc4cccnc4)ncc3C2)cc1	KDM5B inh 35µM
O=C(c1ccc(Cl)cc1)N1CC2(CCN(Cc3ccncc3)C2)OCc2ccccc21 (configuration not stated)	KDM5B inh 40µM
Cc1ccc(C2NC(=O)N(CC(=O)NC3CCCC3)C3=C2C(=O)OC3)cc1 (configuration not stated)	none
c1c[nH]c(-c2nc3ccncc3[nH]2)c1	KDM5B inh 32µM
O=C1NC2(CCCN(Cc3ccccc3C(F)(F)F)C2)COc2ccccc21 (configuration not stated)	KDM5B inh 35.5µM
Cc1nc(C)c(C(=O)N2CCC(N3CC4CC(C3)[C@H]3CCCC(=O)N3C4)CC2)s1 (some centres not stated)	KDM5B inh 16µM
COc1cccc(-c2cc3c(=O)n(CCNC(=O)c4ccc(OC)c(F)c4)ccn3n2)c1	KDM5B inh 20µM
O=[N+]([O-])c1cc(C(F)(F)F)ccc1NC(c1ccccc1)c1ccccn1 (configuration not stated)	none (no result: HEK293 viab, IP6K1 inh, SNCA expr inh)
Cc1cc(C[C@@H]2COC[C@@H]2NC(=O)c2cc(-c3ccccc3O)n[nH]2)on1	none
Cc1cc(C)cc(-c2ccc(CN3CCCC(NC(=O)c4ccc(F)cc4)C3)cc2)c1 (configuration not stated)	none (no result: KDM5B inh)
COc1cccc(CNC(=O)N[C@@H]2CN(Cc3ccncc3)C[C@H]2CN(C)C)c1	KDM5B inh inconclusive
Cc1cc(C)cc(C(=O)NCCn2ccn3nc(-c4ccc(C)cc4C)cc3c2=O)c1	KDM5B inh 22µM
O=C(NCc1ccccc1F)C1CCN(C(=O)c2ncn3c2COC(c2ccccc2)C3)CC1 (configuration not stated)	none
Clc1ccccc1-c1nnnn1-c1ccccc1Cl	none (no result: HEK293 viab, IP6K1 inh, SNCA expr inh)
COc1cccc(-c2ccnc3nc(Cc4ccc(F)cc4)nn23)c1	KDM5B inh 25µM
COc1ccc(C(=O)Nc2ccc3nc(N4CCCC4)sc3c2)cc1OC	none (no result: HEK293 viab, IP6K1 inh, SNCA expr inh)
CN(C)CC(=O)N1CCC2(C1)CN(C)c1ccc(C(=O)Nc3ccccc3)cc12 (configuration not stated)	KDM5B inh inconclusive
CC(=O)N1CCN(C(=O)c2nc(N)nc3c2CCCC3)CC(O)C1 (configuration not stated)	KDM5B inh 25µM
Fc1ccc(Cc2nc3nccc(-c4ccsc4)n3n2)cc1	KDM5B inh 25µM
COCCCNc1ncnc2c1CN(C1CCCNC1)C(=O)CN2C (configuration not stated)	KDM5B inh inconclusive
O=C(Cc1ccc2c(c1)OCO2)N1CCNc2cnc(Nc3cccc(F)c3)nc2C1	KDM5B inh 32µM
O=C(Nc1ccccc1)c1cccnc1NCc1ccccc1	none (no result: HEK293 viab, IP6K1 inh, SNCA expr inh)
FC(F)(F)c1ccnc(N2CC[C@H](c3nnc(-c4ccncc4)o3)C2)n1	KDM5B inh inconclusive
COc1ccc(-c2cc(N3CCC(NC(=O)COc4ccccc4C)CC3)n[nH]2)cc1	HEK293 viab inconclusive, KDM5B inh 16µM, SNCA expr inh inconclusive
O=C(c1ccc(F)cc1)N1Cc2[nH]cnc2C[C@H]1c1nc(-c2ccc3c(c2)OCO3)no1	KDM5B inh 39.8µM, SNCA expr inh inconclusive
COCc1cccc(-c2ccc3ncn(-c4ccc(F)cc4F)c(=O)c3n2)c1	KDM5B inh 32µM
CN(CCC(O)c1ccccc1)C(=O)c1ccc2oc(-c3cccc(F)c3)nc2c1 (configuration not stated)	KDM5B inh 22µM
CC(C)N(Cc1nc2ccccc2c(=O)[nH]1)C(=O)c1sc2cc(F)ccc2c1Cl	none (no result: HEK293 viab, IP6K1 inh, SNCA expr inh)
COc1ncccc1-c1cc2[nH]ccc2c(C(=O)NCc2c(C)cc(C)[nH]c2=O)n1	HEK293 viab inconclusive
CCC(C)Nc1ncnc2c1CN(C1CCNCC1)C(=O)CN2C (configuration not stated)	KDM5B inh 35.5µM
CCNC(=O)N[C@H]1CO[C@H]2[C@@H]1OC[C@@H]2Nc1nccc(-c2ccc(OC)cc2)n1	KDM5B inh 28.2µM
Cc1c(-c2ccccc2)[nH]c2c(CNC(=O)Cn3ccc(=O)[nH]c3=O)cc(Cl)cc12	KDM5B inh 28µM
Cc1noc(-c2ccn3c(CNC(=O)c4cccnc4)nnc3c2)n1	SNCA expr inh inconclusive
COc1ccc(CNC(=O)C2CC(=O)N(c3n[nH]c4cccc(F)c34)C2)cc1OC (configuration not stated)	KDM5B inh inconclusive
O=C(NCc1ccc(F)cc1)c1nc(-c2ccccc2)c2cnccn12	KDM5B inh 79µM, SNCA expr inh inconclusive
COc1cc(N)c(Cl)cc1C(=O)OCc1ccc(C(C)(C)C)cc1	none (no result: HEK293 viab, IP6K1 inh, SNCA expr inh)
CCCC(=O)N1Cc2ccccc2CC2(CCCCN2CC)C1 (configuration not stated)	KDM5B inh 56µM
Cc1cc(C)c(CNC(=O)c2cc(-c3ccc(CO)cc3)cc3c2OCCN3C)c(=O)[nH]1	KDM5B inh 32µM
COc1ccccc1Nc1ccnc(N2CCCC2C(=O)NCC2CC2)n1 (configuration not stated)	none (no result: KDM5B inh)
Cc1ccc(-n2nnnc2SCc2nc3ccsc3c(=O)[nH]2)cc1C	none (no result: HEK293 viab, IP6K1 inh, SNCA expr inh)

Bioassay records deposited in PubChem by National Center for Advancing Translational Sciences (NCATS).
